# PubChem BioAssay
# Assay: Primary imaging screen for DUSP6 inhibitors that restore phospho-Erk in transfected HeLa cells, chemical complementation (AID 609)
# Conditions: HeLa MKP-3 transfected, phospho-Erk imaging KS statistic; measured here: nuclear c-Myc green intensity z-score; at 10 µM; cells stimulated with TPA for 15 min
row,SMILES,z-score
1,O=C(O)c1cc(O)c2c(c1)C(=O)c1cccc(O)c1C2=O,-1.15
2,CCCCC(=O)Nc1c(O)c2ccccc2[nH]c1=O,0.174
3,Cc1cc(C)n(CC(=O)n2c3c(c4ccccc42)CCCC3)n1,1.41
4,CCC(NC(C)C)C(O)c1ccc(O)c(O)c1 (stereo not drawn),-0.395
5,COc1ccc(C2CNC(=O)C2)cc1OC1CCCC1 (stereo not drawn),-0.0715
6,Cn1cnc2c1c(=O)[nH]c(=O)n2C,-0.093
7,N=c1nc(N2CCCCC2)cc(N)n1O,-0.0187
8,CCCCCC(=O)N1CC2(C)CN(C(=O)CCCCC)CC(C)(C1)C2=O,0.672
9,O=C(O)Cc1ccc(-c2ccccc2)cc1,0.515
10,CCSc1nc(N)c(C#N)c(-c2ccccc2Cl)c1C#N,3.1
11,O=C(OCC#CCSc1nnc(-c2ccccc2)o1)c1cccs1,0.84
12,Nc1nc(F)nc2c1ncn2[C@@H]1O[C@H](CO)[C@@H](O)[C@@H]1O,0.314
13,Cc1nc2sccn2c(=O)c1CCN1CCC(=C(c2ccc(F)cc2)c2ccc(F)cc2)CC1,0.124
14,OCCNC1=NCCN1,-1.05
15,CCC[C@@H]1C[C@@H](C(=O)N[C@H]([C@@H](C)O)[C@H]2O[C@H](SC)[C@H](O)[C@@H](O)C2O)N(C)C1 (stereo partly drawn),-0.277
16,CCOC(=O)C1=C[C@]2(CC)CCCN3CCc4c(n1c1ccccc41)[C@@H]32,0.193
17,NS(=O)(=O)c1cc2c(cc1Cl)NC(CSCc1ccccc1)=NS2(=O)=O,-0.584
18,Nc1ccc(S(=O)(=O)Nc2ccccn2)cc1,-1.54
19,CC(=O)Oc1cccc2c1C(=O)c1c(OC(C)=O)cc(C(=O)O)cc1C2=O,-1.04
20,OCC(O)CN1CCN(c2ccccc2)CC1 (stereo not drawn),0.0558

row,SMILES,z-score
1,O=C(NC1(C(F)(F)F)C(=O)Nc2c1c(=O)[nH]c(=O)n2Cc1ccco1)C1CCCCC1 (stereo not drawn),1.09
2,CCN(CC)CC#CCOC(=O)C(O)(c1ccccc1)C1CCCCC1 (stereo not drawn),-0.591
3,CN1[C@@H](CC(=O)c2ccccc2)CCC[C@H]1C[C@H](O)c1ccccc1,-0.85
4,O=C(O)c1ccccc1Nc1cccc(C(F)(F)F)c1,0.639
5,O=[N+]([O-])c1cccc2cn[nH]c12,-1.27
6,COc1cccc(-c2nnc3sc(C4CCCCC4)nn23)c1,0.807
7,CNCCCC1c2ccccc2C=Cc2ccccc21,0.418
8,CC(C)(C)NCC(O)COc1cccc2c1C[C@H](O)[C@H](O)C2 (stereo partly drawn),0.144
9,CCOC(=O)CSC1=C(C#N)C(=O)NC(c2ccc(OC)c(OC)c2)S1 (stereo not drawn),2.48
10,COc1ccc2nc(S(=O)Cc3ncc(C)c(OC)c3C)[nH]c2c1 (stereo not drawn),1.22
11,Cc1cc(C)c(C#N)c(SCc2[nH]nc3c2C(c2ccccc2)C(C#N)=C(N)O3)n1 (stereo not drawn),-0.343
12,O/N=C/c1ccc(OCC(O)COc2ccc(/C=N/O)cc2)cc1,-0.218
13,CC(C)(C)OC(=O)N1CC=C2C(C#N)=C(N)C(C#N)(C#N)[C@H](c3cccnc3)[C@H]2C1,-0.413
14,Oc1c(I)cc(I)c2cccnc12,-1.99
15,CCCCOc1ccc(C(=O)CCN2CCCCC2)cc1,-0.213
16,CN(C)c1nc(OCCOC(=O)Nc2ccc(Cl)cc2Cl)nc(N(C)C)n1,0.513
17,CCOC(=O)c1c(C)n(C)c2ccc(OC)c(NC(=O)CCN3CCSCC3)c12,0.452
18,CC(C)(C)n1cnc2cc(NS(=O)(=O)c3ccc(Br)cc3)ccc21,1.31
19,Cn1c([N+](=O)[O-])cnc1COC(N)=O,0.491

# Same assay, conditions: HeLa MKP-3 transfected, phospho-Erk imaging KS statistic; measured here: nuclear pErk red intensity z-score; at 10 µM; stronger effect = higher value; cells stimulated with TPA for 15 min
row,SMILES,z-score
1,O=C(O)c1cc(O)c2c(c1)C(=O)c1cccc(O)c1C2=O,1.27
2,CCCCC(=O)Nc1c(O)c2ccccc2[nH]c1=O,1.14
3,Cc1cc(C)n(CC(=O)n2c3c(c4ccccc42)CCCC3)n1,0.335
4,CCC(NC(C)C)C(O)c1ccc(O)c(O)c1 (stereo not drawn),0.461
5,COc1ccc(C2CNC(=O)C2)cc1OC1CCCC1 (stereo not drawn),0.178
6,Cn1cnc2c1c(=O)[nH]c(=O)n2C,1.06
7,N=c1nc(N2CCCCC2)cc(N)n1O,0.315
8,CCCCCC(=O)N1CC2(C)CN(C(=O)CCCCC)CC(C)(C1)C2=O,0.65
9,O=C(O)Cc1ccc(-c2ccccc2)cc1,-0.372
10,CCSc1nc(N)c(C#N)c(-c2ccccc2Cl)c1C#N,0.136
11,O=C(OCC#CCSc1nnc(-c2ccccc2)o1)c1cccs1,0.574
12,Nc1nc(F)nc2c1ncn2[C@@H]1O[C@H](CO)[C@@H](O)[C@@H]1O,0.132
13,Cc1nc2sccn2c(=O)c1CCN1CCC(=C(c2ccc(F)cc2)c2ccc(F)cc2)CC1,-0.385
14,OCCNC1=NCCN1,0.931
15,CCC[C@@H]1C[C@@H](C(=O)N[C@H]([C@@H](C)O)[C@H]2O[C@H](SC)[C@H](O)[C@@H](O)C2O)N(C)C1 (stereo partly drawn),0.417
16,CCOC(=O)C1=C[C@]2(CC)CCCN3CCc4c(n1c1ccccc41)[C@@H]32,-0.265
17,NS(=O)(=O)c1cc2c(cc1Cl)NC(CSCc1ccccc1)=NS2(=O)=O,-0.561
18,Nc1ccc(S(=O)(=O)Nc2ccccn2)cc1,0.683
19,CC(=O)Oc1cccc2c1C(=O)c1c(OC(C)=O)cc(C(=O)O)cc1C2=O,-0.102
20,OCC(O)CN1CCN(c2ccccc2)CC1 (stereo not drawn),-0.225

row,SMILES,z-score
1,O=C(NC1(C(F)(F)F)C(=O)Nc2c1c(=O)[nH]c(=O)n2Cc1ccco1)C1CCCCC1 (stereo not drawn),0.0354
2,CCN(CC)CC#CCOC(=O)C(O)(c1ccccc1)C1CCCCC1 (stereo not drawn),0.229
3,CN1[C@@H](CC(=O)c2ccccc2)CCC[C@H]1C[C@H](O)c1ccccc1,0.339
4,O=C(O)c1ccccc1Nc1cccc(C(F)(F)F)c1,-1.06
5,O=[N+]([O-])c1cccc2cn[nH]c12,-1.46
6,COc1cccc(-c2nnc3sc(C4CCCCC4)nn23)c1,-1.36
7,CNCCCC1c2ccccc2C=Cc2ccccc21,3.14
8,CC(C)(C)NCC(O)COc1cccc2c1C[C@H](O)[C@H](O)C2 (stereo partly drawn),1.49
9,CCOC(=O)CSC1=C(C#N)C(=O)NC(c2ccc(OC)c(OC)c2)S1 (stereo not drawn),0.606
10,COc1ccc2nc(S(=O)Cc3ncc(C)c(OC)c3C)[nH]c2c1 (stereo not drawn),-0.909
11,Cc1cc(C)c(C#N)c(SCc2[nH]nc3c2C(c2ccccc2)C(C#N)=C(N)O3)n1 (stereo not drawn),0.203
12,O/N=C/c1ccc(OCC(O)COc2ccc(/C=N/O)cc2)cc1,-0.78
13,CC(C)(C)OC(=O)N1CC=C2C(C#N)=C(N)C(C#N)(C#N)[C@H](c3cccnc3)[C@H]2C1,0.348
14,Oc1c(I)cc(I)c2cccnc12,1.27
15,CCCCOc1ccc(C(=O)CCN2CCCCC2)cc1,-1.06
16,CN(C)c1nc(OCCOC(=O)Nc2ccc(Cl)cc2Cl)nc(N(C)C)n1,-0.605
17,CCOC(=O)c1c(C)n(C)c2ccc(OC)c(NC(=O)CCN3CCSCC3)c12,0.641
18,CC(C)(C)n1cnc2cc(NS(=O)(=O)c3ccc(Br)cc3)ccc21,-0.322
19,Cn1c([N+](=O)[O-])cnc1COC(N)=O,1.01
